Compound activity deposited in PubChem BioAssay by National Center for Advancing Translational Sciences (NCATS).
Sampled rows, rich in hits. Any-hit rate of the full collection: about 7.5%.
ELG1 genotoxic: induces genotoxicity in HEK293T cells with luciferase-tagged ELG1; HEK293T ELG1-luciferase reporter, luminescence, 16 h; Potency, µM (series often up to 46 µM), without a hit: at the top dose activity change, positive = activation, hits mostly activators; hit rate 1.3% among 330,000; note: % of control where 0% means no effect; nearly all actives have a fitted effect of over 60% in size
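ELG1-luciferase HEK293T cells, 2,000/well; compound pinned in; 16 hr, 37 °C, 5% CO2; ONE-Glo, 30 min RT; luminescence on CCD imager.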
KinaseGlo FLuc: blocks Kinase-Glo luciferase, a counter-screen artifact; hit rate 0.28% among 200,000; Q27757; AID 1379; Kinase-Glo luciferase, ATP luminescence, 8 min; Potency, µM (highest dose often 38.3 µM), inactives show at the top dose activity change, negative = inhibition, hits mostly inhibitors; note: % is set by controls: 0 for no effect and ±100 for the full control effect; nearly all actives have a fitted effect of over 60% in size
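Inhibition of Kinase-Glo luciferase light generation was assessed at 10 uM ATP in pH 7.2 imidazole buffer, with luminescence measured after eight minutes at ambient temperature.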
Rab9 prom act: Rab9 promoter activation | Huh7 Rab9 promoter-luciferase reporter, luminescence, 24 h | Potency, µM (series often up to 9.22 µM), without a hit: top-dose activation, negative = inhibition, usual class: activators | hit rate 2.8% among 320,000; note: % of control where 0% means no effect; nearly all actives have a fitted effect of over 60% in size
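Promoter activation is measured as luciferase luminescence in Huh7 cells stably transfected with a Rab9 promoter–luciferase construct, following 24 h compound exposure at 37 °C and 10 min reagent incubation at ambient temperature.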
SMN2 splice up: enhancers of SMN2 splice variant expression | Potency, µM (top dose mostly 46.1 µM), inactives show top-dose activity change, positive = activation, hits mostly activators | AID 1458 | HEK293 SMN2-luciferase splicing reporter, luminescence, 30-36 h | hit rate 2.8% among 210,000; note: % of control where 0% means no effect; nearly all actives have a fitted effect of over 55% in size
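qHTS luciferase splicing reporter: luminescence rises when SMN2 exon 7 is included in transfected HEK293 cells. Compound exposure lasted 30-36 h at 37C, with 4.5 mM final sodium butyrate as control, followed by a ONE-Glo read.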
NPC1 prom act: NPC1 promoter activation; Huh7 NPC1 promoter luciferase reporter, 24 h; Potency, µM (doses to about 9.22 µM), for inactives: at the top dose activation, actives largely listed as activators; hit rate 2.4% among 320,000; AID 485313; note: % of control where 0% means no effect; nearly all actives have a fitted effect of over 60% in size
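Cells: Huh7 expressing luciferase under the NPC1 promoter, 1500/well. Seeded 2 h, compound added, incubated 24 h at 37 °C. Luciferase reagent, 10 min ambient, then luminescence.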
FLuc modulator: firefly luciferase modulation, counter-screen for miR-21 project; purified FLuc, Km substrates, luminescence inhibition; Potency, µM (titrated, usually from 57.5 µM), inactives show top-dose activity change, negative = inhibition, usual class: inhibitors; P08659; hit rate 6.9% among 360,000;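 note: plate controls were vehicle for no effect and reference inhibitor for full effect; nearly all actives have a fitted effect of over 55% in size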
Target sequence (P08659 whole entry, looked up): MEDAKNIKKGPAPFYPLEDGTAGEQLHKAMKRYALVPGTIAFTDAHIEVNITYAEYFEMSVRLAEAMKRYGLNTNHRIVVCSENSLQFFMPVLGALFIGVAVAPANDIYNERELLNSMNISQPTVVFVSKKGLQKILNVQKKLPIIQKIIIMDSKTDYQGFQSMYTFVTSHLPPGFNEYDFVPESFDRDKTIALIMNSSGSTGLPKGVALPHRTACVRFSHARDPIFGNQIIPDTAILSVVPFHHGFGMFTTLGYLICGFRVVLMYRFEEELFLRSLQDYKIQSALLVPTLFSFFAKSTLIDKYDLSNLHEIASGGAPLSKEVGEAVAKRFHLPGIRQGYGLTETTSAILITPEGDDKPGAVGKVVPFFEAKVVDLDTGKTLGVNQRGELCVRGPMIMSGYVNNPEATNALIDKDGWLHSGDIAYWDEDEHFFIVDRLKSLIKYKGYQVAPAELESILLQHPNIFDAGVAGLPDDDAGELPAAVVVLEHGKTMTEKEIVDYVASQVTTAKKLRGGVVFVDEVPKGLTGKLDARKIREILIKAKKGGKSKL
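Purified P. pyralis luciferase (10nM final) with 10uM D-luciferin and 10uM ATP (Km levels) in 50mM Tris acetate pH 7.5, 10mM Mg acetate, 0.01% Tween-20, 0.05% BSA; qHTS 6-point titration, ~60 µM downward; luminescence read.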
Numbers without * were called inactive; u = inconclusive; x = no result shown; [ ] = remark or other dose. Calls come from the whole dose curve; as a rule, active = well fitted curve in the direction sought with a large enough effect; inconclusive = small, poorly fitted or top-dose-only effect, or another doubt; inactive = no such curve, though single readings can be large; an effect the other way counts as inactive or inconclusive. Potency is the fitted concentration of half-maximal effect.

SMILES	ELG1 genotoxic	KinaseGlo FLuc	Rab9 prom act	SMN2 splice up	NPC1 prom act	FLuc modulator
O=C(/C=C/c1cccc(O)c1)c1ccc(N2CCOCC2)cc1	12.1%	x	u	x	u	1.2µM*
CCc1ccccc1NC(=O)Nc1cccc(F)c1	-4.7%	-2.9%	0.9%	-3.9%	-3.6%	u
O=C(O)c1cc(-c2cccnc2)nc2ccccc12	2.3%	x	-0.7%	x	-2.4%	-1.2%
CCCC(=O)N1c2ccccc2C(N(C(C)=O)c2ccccc2)CC1C (stereo not drawn)	-0.4%	-1.4%	-8.7%	-13.8%	-3.1%	1.1%
CCCCCOC(=O)c1ccc(OC(=O)c2sc3ncn(Cc4cccc(F)c4)c(=O)c3c2C)cc1	x	x	x	x	x	-0.7%
COc1cc(-c2nnc(CSc3nnc(Nc4ccc(Oc5ccccc5)cc4)s3)o2)cc(OC)c1OC	-2.4%	-0.7%	14.3%	12.6%	15.3%	9.53µM*
CN1CCN(c2ccc(NC(=O)c3ccc4c(c3)OCO4)cc2)CC1	u	-5.3%	1.78µM*	u	2.51µM*	10.7µM*
Cc1nc(CN(C)C(=O)c2cc(COc3c(F)cccc3F)on2)cs1	1.2%	2.5%	-3.7%	x	-0.2%	-10.7%
Cc1c(CCC(=O)N[C@@H](C)C(=O)O)c(=O)oc2c(C)c3oc4c(c3cc12)CCCC4	1.4%	x	-1.3%	x	-1.3%	u
O=C(/C=C/c1ccc(F)cc1)N1CCCc2ccccc21	12.7%	0.7%	u	-10.4%	20.5%	u
Cc1ccc(NC(=O)Cc2noc3ccccc23)nc1	4.6%	-4.8%	-2.9%	24.7%	14.8%	u
COc1ccc(S(=O)(=O)Nc2ccccc2C(=O)N2CCOCC2)cc1F	-0.4%	x	4.0%	x	9.2%	-1.2%
COc1ccc(-n2nc(C(=O)c3cccs3)cc(-c3nc4ccccc4[nH]3)c2=N)cc1	23.1µM*	-1.5%	0.0%	u	-5.9%	-1.4%
CCOC(=O)c1ccc(CN(Cc2ccc(OC)cc2)S(=O)(=O)c2cccc(C(F)(F)F)c2)cc1	x	x	x	x	x	-9.9%
Cc1ccc(-c2nc(CNC(=O)NC3CCCCC3)c(C)o2)cc1	x	x	x	x	x	-0.2%
O=C1/C(=C\c2cccs2)N=C(c2cccs2)N1Nc1ccccc1	-5.2%	-6.5%	-18.3%	-5.6%	-2.6%	21.3µM*
N#C/C(=C\c1ccc(OCc2cccc(C(=O)O)c2)cc1)C(=O)NCc1ccco1	u	x	0.1µM*	x	0.355µM*	30.1µM*
O=C(/C=C/c1ccc2c(c1)OCCO2)N1CCN(c2ccc(F)cc2)CC1	-4.0%	x	-1.7%	x	-3.4%	23.9µM*
Cc1ccc(Cl)cc1N1CCN(C(=O)c2cc(S(=O)(=O)N3CCCC3)c[nH]2)CC1	x	x	x	x	x	1.3%
CO/S(=N\S(=O)(=O)c1ccc(Cl)cc1)c1ccc([N+](=O)[O-])cc1 (stereo not drawn)	x	x	-7.5%[46.1 µM]	x	5.2%[46.1 µM]	x
Cc1cccc(C(=O)Nc2ccc(O)cc2C(=O)O)c1	-0.8%	-18.9%	11.0%	2.8%	0.8%	21.3µM*
Cc1ccc2oc3c(c(=O)c2c1)C(c1ccccc1F)N(CCCN1CCOCC1)C3=O (stereo not drawn)	x	x	x	u	x	1.7%
O=C(Nc1ccccc1N1CCOCC1)c1cc2ccccc2o1	4.3%	x	16.4%	x	u	9.53µM*
COCCN(CCOC)c1nc(C)nc2c1nc(-c1ccccc1)n2CCCN1CCCCC1C (stereo not drawn)	x	0.1%	x	-9.9%	x	x
COC(=O)[C@H](Cc1ccccc1)NC(=O)c1cc(COc2c(F)cccc2F)on1	u	x	u	x	u	19µM*
SMILES	ELG1 genotoxic	KinaseGlo FLuc	Rab9 prom act	SMN2 splice up	NPC1 prom act	FLuc modulator
Cc1ccnc(NC(=O)c2ccccc2[N+](=O)[O-])c1	2.2%	-4.0%	17.0%	19.7%	26.7%	-25.9%
Cc1ccccc1-c1nc(SCC(=O)NCC2CCCO2)c2c(=O)n(C)c(=O)n(C)c2n1 (stereo not drawn)	x	x	x	x	x	2.7%
Cc1cccc(-c2nc3c4ccccc4n(CC(=O)Nc4cccc(F)c4)c(=O)n3n2)c1	x	x	x	x	x	23.9µM*
COc1ccccc1C(=O)NN1C(=O)/C(=C/c2cccn2C)SC1=S	0.1%	x	0.0%	x	6.8%	u
Cc1cccc(N=Nc2cnc(N)s2)c1	u	x	3.16µM*	x	3.16µM*	6.01µM*
CCOC(=O)C1CCCN(C(=O)c2cc(COc3ccc(C)nc3)on2)C1 (stereo not drawn)	-1.6%	x	17.3%	x	16.5%	u
O=C(Nc1cccnc1)c1cc(-c2cc(Cl)ccc2O)n[nH]1	16.5%	x	u	x	2.82µM*	2.39µM*
Cc1cc(C(=O)COc2cccc(-n3cnnn3)c2)c(C)n1-c1ccccc1	-9.5%	0.2%	23.4%	-32.3%	2.7%	3.01µM*
COc1ccc(NC(=O)CCCc2ccc(OC)c(C)c2)cc1	-3.5%	x	8.8%	x	3.4%	-8.6%
COc1ccccc1N1CCN(C(=O)c2cc3c(=O)oc4ccc(C)cc4c3s2)CC1	x	x	x	-4.4%	x	-13.0%
O=C(NC(=S)NC1CCCCCCCCCCC1)c1cccnc1	4.0%	-3.9%	2.6%	0.0%	-0.4%	0.1%
Cn1c(C(=O)NC2CCCCC2)cc2sccc21	u	x	3.98µM*	x	u	16.9µM*
O=C(c1cc(-c2ccc(F)cc2)on1)N1CCOCC1	u	x	1.58µM*	x	1.12µM*	6.01µM*
COc1cccc2c(N/N=C/c3ccccc3)cc(C)nc12	-1.2%	x	-5.4%	x	-0.2%	1.5%
CCC(=O)Nc1ccc(C)cc1-c1nc2ccccc2n(CC(=O)Nc2ccccc2Cl)c1=O	x	x	x	x	x	-6.6%
O=C(Cn1ncc2c3ccccc3n(Cc3cccc(Cl)c3)c2c1=O)NCc1cccs1	x	x	x	-3.3%	x	4.5%
COc1cc(SC)ccc1C(=O)Nc1ccccn1	u	x	0.794µM*	x	0.794µM*	0.477µM*
Cc1cc(/C=C(\C#N)C(=O)NCc2ccco2)c(C)n1C1CCCC1	u	-3.5%	u	-0.6%	u	6.01µM*
CCOC(=O)/C(C#N)=C/c1ccc(SC)cc1	4.1%	-1.9%	-2.8%	-24.1%	8.8%	13.5µM*
O=C(Nc1ccc(C(=O)Oc2ccccc2)c(O)c1)c1ccco1	u	-24.3%	2.24µM*	u	u	7.57µM*
